# PubChem BioAssay (NCI)
# This is part of a sample that, as a whole, favours compounds with a hit. Of some 83,000 tested, about 20% had one in any assay.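 Single-concentration screen, 48 h exposure, 96-well plates. Endpoint: percent growth. Below 10 = active.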 Calls of active or inactive are those of the source.
# Tested on: HOP-62 NSCLC
# Experiment: NCI-60 one-dose screen, 48 h (100 = growth as untreated, 0 = no growth, -100 = all killed)
# Conditions: 10 µM unless noted
# Experimental: Growth inhibition of the HOP-62 human Non-Small Cell Lung tumor cell line is measured as a screen for anti-cancer activity. Cells are grown in 96 well plates and exposed to the test compound for 48 hours. Compounds are tested at a single concentration, which is 10^-5 M for most compounds. The reported endpoint is percent growth (GI% or GIPRCNT), where numbers from 0 - 100% represent growth inhibition, and numbers from -100% - 0 represent cell death. For example, a value of 40 represents 60% growth inhibition. A value of 0 means no net growth occurred over the course of the experiment. A value of -40 indicates 40% of cells at the beginning of the experiment died by the end of the experiment. A value of -100 means all cells are dead at the end of the experiment.
# NCI-60 Human Tumor Cell Lines Screen was performed using the standard one-dose NCI protocol, which is described in more detail at https://dtp.cancer.gov/discovery_development/nci-60/default.htm.
# Compounds with GIPRCNT values below 10 were considered active. Activity score was based on GIPRCNT using the following formula: […]
# Score is 0 for GIPRCNT values of 100 or above, 50 for GIPRCNT values of 0, and 100 for GIPRCNT values of -100.
row,Compound,growth
1,C=C1C(=O)O[C@H]2[C@H]1CC/C(C=Nc1c(N)cc(C(F)(F)F)cc1Br)=C\CC[C@@]1(C)O[C@@H]21,52% (inactive)
2,Nc1c(C(=O)Nc2ccccc2Cl)sc2nc3c(cc12)CN(Cc1ccccc1)CC3,104% (inactive)
3,COc1ccccc1-c1ccc2nc(NC(=O)Nc3cc(C(F)(F)F)cc(C(F)(F)F)c3)sc2c1,-1.58% (active)
4,O=C(C[n+]1cccc2cc(Cl)ccc21)c1ccc2c(c1)CCCC2,36.2% (inactive)
5,C#C[C@@]1(O)[C@@H](CO)O[C@@H](n2cnc3c(-c4ccccc4)ncnc32)[C@@H]1O,110% (inactive)
6,Cc1cc2ccccc2c[n+]1CC(=O)c1ccc(-c2ccccc2)cc1,67.1% (inactive)
7,CN(C)C1=NCCN1,107% (inactive)
8,CC(=O)Oc1ccc(O)cc1,113% (inactive)
9,O=C1NN(c2ccccc2)C(c2ccc(Cl)cc2)N2CCC[C@H]12 (stereo not given in full),98.8% (inactive)
10,COc1ccc(Sc2[nH]c(C(C)=O)c3ccccc23)cc1,83.7% (inactive)
11,COc1ccc2nc(-c3ccc(Cl)cc3)cc(-c3nnc(SC/C(=N/O)c4ccccc4)o3)c2c1,59.4% (inactive)
12,O=C(Nc1nc(-c2ccccc2)cs1)c1cc(-c2ccc(Br)cc2)nc2ccccc12,57.1% (inactive)
13,O=C1CC(c2ccc(O)c(O)c2)Oc2cc(O)c([C@@H]3O[C@H](CO)[C@@H](O)[C@H](O)[C@H]3O)c(O)c21 (stereo not given in full),105% (inactive)
14,OCCNc1nc(NCCO)nc(Nc2ccc(C3=NN(c4ccc(Cl)cc4)C(c4ccc(Cl)cc4)C3)cc2)n1 (stereo not given),47.2% (inactive)
15,CCCCn1c2cc(OCc3cn(-c4ccc(Cl)cc4)nn3)ccc2c2ccnc(C)c21,41.2% (inactive)
16,Oc1ccccc1-c1nc2c3ccccc3c3ccccc3c2o1,101% (inactive)
17,COC1=CC=CC2(OC)C3(O)CCCc4cccc(c43)N3C(=O)COC132 (stereo not given),102% (inactive)
18,O=[N+]([O-])c1cccc(CN(Cc2cccc([N+](=O)[O-])c2O)c2ccccc2)c1O,78.4% (inactive)
19,CSc1nc(-c2ccc(F)cc2)c(C#N)c(N2CCOCC2)n1,97.3% (inactive)
20,C=C(C)[C@@H]1CC[C@]2(C(=O)OCCOCCOCC[P+](c3ccccc3)(c3ccccc3)c3ccccc3)CC[C@]3(C)[C@H](CC[C@@H]4[C@@]5(C)CC[C@H](OC(C)=O)C(C)(C)[C@@H]5CC[C@]43C)[C@@H]12,-84.9% (active)

row,Compound,growth
1,CCCCc1ccc(N=Nc2ccc(OCC[N+](C)(C)C)cc2)cc1,20% (inactive)
2,CCCn1c2cc(OCc3cn(-c4ccc(Br)cc4)nn3)ccc2c2ccnc(C)c21,63.9% (inactive)
3,COC(=O)c1nc(-c2ccccc2)oc1S(=O)(=O)n1nc(-c2ccccc2)cc1N,101% (inactive)
4,Cc1ccc(-c2nc(C#N)c(S(=O)(=O)N(C)CCO)o2)cc1,97.7% (inactive)
5,C=C(C)[C@@H]1CC[C@]2(C(=O)O)CC[C@]3(C)[C@H](CC[C@@H]4[C@@]5(C)C[C@@H](CC#Cc6ccccc6)C(=O)C(C)(C)[C@@H]5CC[C@]43C)[C@@H]12,32.5% (inactive)
6,COc1ccc2nc(-c3ccc(OC)c(OC)c3)cc(-c3nnc(SCC(=O)Nc4ccc(/C(C)=N\O)cc4)n3-c3ccccc3)c2c1,87.9% (inactive)
7,Cc1ccc(C2=N[C@H]3CCC[C@@H]3N(c3ccccc3)C(C(Cl)Cl)=N2)cc1,111% (inactive)
8,Cc1cnc(-c2ccc(-c3ccc(NC(=O)Nc4c(F)cc(F)cc4F)cc3F)c3c2C(=O)NC3)[nH]1,53.2% (inactive)
9,CCO/C=N/S(=O)(=O)c1cc2c(cc1Cl)NC=NS2(=O)=O,93.9% (inactive)
10,COC(=O)c1ccc2c(c1)NC(=O)[C@@H]1CCCN21,85.7% (inactive)
11,NC(N)=NC(N)=Nc1cc2ccccc2c2ccccc12,38.3% (inactive)
12,Cc1ccc(C(=O)/C(=C/c2ccc([N+](=O)[O-])cc2)S(=O)Cc2ccccc2)cc1 (stereo not given),47.9% (inactive)
13,O=C1Nc2ccc(Br)cc2/C1=N\N=C/c1cn(Cc2ccccc2)c2ccccc12,97.2% (inactive)
14,O=C(CN1N=C(c2ccc(F)cc2)CCC1=O)Nc1nccs1,98.9% (inactive)
15,O=C1c2ccccc2C(=O)c2c1oc1c2c(=O)[nH]c2ccccc21,119% (inactive)
16,C[C@@H]1C(=O)[C@@H]2C[C@@H](O)[C@@H](O)C[C@]2(C)[C@H]2CC[C@@]3(C)C(=C12)CC[C@@H]3[C@@](C)(O)[C@H](O)CCC(C)(C)O,91% (inactive)
17,Cc1ccc(C(=O)O)o1,109% (inactive)
18,COc1ccc(-n2cc(-c3ccc(Cl)c(Cl)c3)[nH]c2=O)cc1OC,97.3% (inactive)
19,C=C(C)[C@@H]1CC[C@]2(C(=O)O)CC[C@]3(C)[C@H](CC[C@@H]4[C@@]5(C)C[C@@H](CC#Cc6ccc(Cl)cc6)C(=O)C(C)(C)[C@@H]5CC[C@]43C)[C@@H]12,54.7% (inactive)
20,Oc1c(CCl)cc(Cl)cc1Cc1cc(Cl)cc(Cc2cc(Cl)cc(CCl)c2O)c1O,57.2% (inactive)
